31 compounds from PubChem BioAssay AID1159569 (Broad Institute, 2015) can be followed below.

Molecules are shown by their SMILES. Results with a measured potency or affinity are listed apart. Records with an inconclusive call do not appear. The source made the active and inactive calls. How the calls were made is not given here.

The nature of the test: HepG2 cell cytotoxicity, dose response, cytotoxicity control, plate reader, dry powder samples (AID 1159569). Particulars: HepG2 cytotoxicity counterscreen; series mostly up to 50 µM.
Consider `Cc1nc(N2[C@H](CO)[C@H](c3ccccc3)[C@H]2CNCC2CCCC2)sc1C`, for which the outcome was inactive. For `COc1ccccc1S(=O)(=O)N(C)C[C@H]1Oc2cc(/C=C/c3ccccc3)ccc2S(=O)(=O)N([C@H](C)CO)C[C@@H]1C`, the outcome was inactive. For `O=C(Nc1ccccc1)N1CCCCN2[C@@H](CO)[C@H](c3ccc(C#Cc4cccnc4)cc3)[C@@H]2C1` the value was “inactive”. With `C[C@H]1CN([C@@H](C)CO)C(=O)c2c(c3ccccc3n2C)-c2ccccc2CO[C@@H]1CN(C)C(=O)Nc1cccc(C(F)(F)F)c1`, the compound was classed as inactive. Take `C[C@@H]1CN([C@H](C)CO)C(=O)c2cccc(NC(=O)c3nc4ccccc4s3)c2O[C@H]1CN(C)C(=O)Nc1ccc(C(F)(F)F)cc1`: the result was inactive. In the case of `Cc1ccc(-c2ccccc2[C@H]2[C@@H](C#N)N(C(=O)c3cccc(F)c3)[C@H]2CO)cc1`, the result was inactive.

For `COc1ccc(NC(=O)N2CCCCN3[C@@H](CO)[C@H](c4ccc(C#Cc5ccccn5)cc4)[C@@H]3C2)cc1`, the result was inactive. For `CCc1csc(N2[C@H](C#N)[C@H](c3ccccc3-c3ccc(F)cc3)[C@H]2CO)n1`, the call was inactive. To `COc1ccc2c3c(n(C)c2c1)[C@@H](CO)N(C(=O)c1ccc(F)cc1)CC31CN(C(=O)Nc2ccc(F)cc2)C1` belongs “inactive”; to `C[C@@H]1CN([C@H](C)CO)C(=O)c2cc(C#CCc3ccccc3)cnc2O[C@H]1CN(C)C(=O)C1CCC1`, “inactive”; to `COc1ccc(-c2ccccc2[C@H]2[C@@H](C#N)N(C(=O)C3CCCCC3)[C@H]2CO)cc1`, “inactive”.

`CC(C)(C)S(=O)N1Cc2cc(C(=O)NCc3ccc4c(c3)OCO4)nc(-c3cccc(-c4cc5ccccc5o4)c3)c2[C@H]1CCO` (stereo partly specified): the compound was called inactive. On to `C[C@H](CO)N1C[C@H](C)[C@H](CN(C)CC2CC2)Oc2ccc(NC(=O)Nc3ccccc3)cc2CC1=O`, for which the compound was called inactive.

As to `C[C@@H](NC(=O)C[C@H]1C[C@@H]2c3cc(NS(=O)(=O)c4ccc(F)cc4)ccc3O[C@@H]2[C@H](CO)O1)c1ccccc1`, the call was inactive. `CC(C)CNC[C@@H]1[C@@H](c2ccccc2)[C@@H](CO)N1Cc1ccc(F)cc1`: the call was inactive.

For the compound `C[C@@H]1CN([C@@H](C)CO)C(=O)c2cccc(NC(=O)Nc3ccccc3)c2O[C@@H]1CN(C)C(=O)Nc1ccc(F)cc1`, the compound was called inactive. As to `COc1ccc2c3c(n(C)c2c1)[C@@H](CO)N(C(=O)c1ccccc1)CC31CCN(C(=O)c2ccccc2)CC1`, the call was inactive.

`CO[C@@H]1CN(C)C(=O)c2ccc(NC(=O)c3ccc4c(c3)OCO4)cc2OC[C@@H](C)N(Cc2ccc3c(c2)OCO3)C[C@H]1C`: the outcome was inactive. For `O=C(Nc1ccccc1F)N1CCCCN2[C@H](CO)[C@H](c3ccc(C#Cc4cccnc4)cc3)[C@@H]2C1` the value was “inactive”. As for `COc1ccc2c3c(n(C)c2c1)[C@@H](CO)N(C(=O)C1CCCC1)CC31CCN(C(=O)Nc2cccc(F)c2)CC1`, the call was inactive.

As to `C[C@@H]1CN([C@H](C)CO)C(=O)c2cccc(NC(=O)c3ccc(-c4nccs4)cc3)c2O[C@H]1CN(C)Cc1ccc(C(F)(F)F)cc1`, the result was inactive. `C[C@@H]1CN([C@@H](C)CO)C(=O)c2cccc(NC(=O)c3nc4ccccc4s3)c2O[C@H]1CN(C)C(=O)Nc1ccc2c(c1)OCO2`: the compound was called inactive. In the case of `C/C=C/c1ccc2c(c1)[C@H]1[C@H](CCN1C(=O)c1ccc(F)cc1)[C@H](CO)N2`, the compound was called inactive. Turning to `COc1cccc(CN2CC3(CCN(Cc4ccccn4)CC3)c3c([nH]c4cc(OC)ccc34)[C@@H]2CO)c1`, the compound was called inactive. As for `COc1ccccc1S(=O)(=O)N(C)C[C@@H]1OCc2ccccc2-c2c(n(C)c3ccccc23)C(=O)N([C@@H](C)CO)C[C@@H]1C`, the compound was classed as inactive. To `COc1cccc(S(=O)(=O)N(C)C[C@@H]2Oc3ncc(C#Cc4ccc(OC)c(OC)c4)cc3C(=O)N([C@H](C)CO)C[C@@H]2C)c1` belongs “inactive”. Take `COc1ccc(C#Cc2cnc3c(c2)C(=O)N([C@H](C)CO)C[C@H](C)[C@H](CN(C)S(=O)(=O)c2cccc(F)c2)O3)cc1OC`: the compound was called inactive. In the case of `COc1ccc(NC(=O)N(C)C[C@@H]2Oc3c(NC(=O)c4nc5ccccc5s4)cccc3C(=O)N([C@@H](C)CO)C[C@H]2C)cc1`, the compound was classed as inactive. For `COc1ccc(C#Cc2ccc3c(c2)O[C@H](CN(C)S(=O)(=O)c2ccccc2F)[C@@H](C)CN([C@H](C)CO)S3(=O)=O)cc1` the value was “inactive”; for `O=C(c1cccc(F)c1)N1CC(=O)N2[C@H](C1)[C@@H](c1ccc(-c3cccnc3)cc1)[C@@H]2CO`, “inactive”. Consider `C[C@@H]1CN([C@@H](C)CO)C(=O)Cc2cc(NC(=O)Nc3ccc4c(c3)OCO4)ccc2O[C@@H]1CN(C)CC1CC1`, for which the outcome was inactive.
